MITF TRPM1 HTS – activators of MITF-driven TRPM1 promoter activity in SK-MEL-5 cells. hit rate 0.75% among 300,000. activation, % at 12.5 µM. SK-MEL-5 TRPM1-promoter luciferase, 24 h; % of positive control, neutral wells = 0. AID 588334;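 active means mean activation of at least 80% with every replicate also reaching 80%; inconclusive means mean reaches 80% but some replicate falls short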;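 further: 0% = neutral control wells and 100% = parthenolide positive control wells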
esBAF inh – blocks esBAF chromatin remodeling in mouse ES cells; Bmi1-luciferase knock-in reporter, 24 h; 100% = twice the neutral-well signal; hit rate 2% among 350,000; reporter increase, % at 12.5 µM; in the data active means activation above about 40%; inconclusive means no clear call, values can overlap the other calls;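 further: 0% = median of the plate's neutral control wells and 100% = double that signal; a rise in the Bmi1 reporter signal indicates esBAF inhibition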
GAA850 FXN act – frataxin GAA850 promoter activation | hit rate 0.56% among 360,000 | activation, % at 6 µM | AID 540364 | HEK293 lucGAA850 FXN promoter luciferase reporter, 24 h; percent of 10 µM SAHA response;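 active means activation above the average of all compounds screened plus 3 SD, cutoff fixed separately per campaign, cut at about 7.5% in these data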;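 further: 0% = DMSO wells and 100% = 10 µM SAHA wells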
Statin myotox sup – protects C2C12 myotubes from simvastatin toxicity; ATP luminescence, 48 h; scaled: DMSO 0, geranylgeraniol control 100; rescue of ATP level, % at 7.49 µM; hit rate 0.78% among 330,000; AID 602340;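 active means mean ATP rescue above about 67%, or every replicate alone reaching that limit, limit read from the data, passing the limit was not always enough; inconclusive means no clear call, values can overlap the other calls; inactive means mean under the limit and some replicate under it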;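 further: myotubes were challenged with 10 µM simvastatin during compound exposure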
Wnt act – activates Wnt/beta-catenin signaling in a reporter cell assay | activator, plate reader | activation, % at 9.35 µM | hit rate 1.2% among 300,000 | AID 743398; in the data active means activation above about 30%, passing the limit was not always enough; inconclusive means no clear call, values can overlap the other calls;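 further: 0% = neutral control wells and 100% = positive control wells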
An asterisk follows results filed as active; ? = inconclusive; / = no result shown. This is a sample that favours compounds with a hit; in the whole collection about 3.3% have one here.

SMILES	MITF TRPM1 HTS	esBAF inh	GAA850 FXN act	Statin myotox sup	Wnt act
C[C@@H]1CN([C@H](C)CO)C(=O)c2cc(NC(=O)c3ccccc3)ccc2O[C@@H](C)CCCCO[C@@H]1CN(C)C(=O)Cc1ccccc1	/	13.2	/	/	/
C[C@@H]1CCCCO[C@@H](CN(C)Cc2ccc(Cl)c(Cl)c2)[C@H](C)CN([C@@H](C)CO)C(=O)c2cc(NC(=O)Cc3ccccc3)ccc2O1	/	-0.3	/	105.7*	/
CCOC(=O)c1sc(-c2ccccc2)nc1C	25.7	/	2.6	/	?
CCn1c(C)cc2c(c1=O)C(c1ccncc1)C(C#N)=C(N)O2 (stereo not given)	/	-7.0	0.2	22.9	/
COc1ccc(NC(=O)Nc2cc(C)ccc2OC)cc1	17.3	19.8	0.2	4.2	/
O=C(Nc1ccc(C(F)(F)F)cc1)N[C@H]1CC[C@H](CCn2cc(C3(O)CCCC3)nn2)O[C@H]1CO	/	6.7	/	1.6	/
C[C@H]1CN([C@@H](C)CO)C(=O)c2cc(-c3cccc(C#N)c3)cnc2O[C@@H]1CN(C)C(=O)c1cnccn1	/	-2.0	/	-1.6	/
CC(=O)c1ccc(OCc2cc(C(=O)N(C)CCOc3ccc(C)cc3)no2)cc1	116.0*	/	6.1	/	-0.3
Cc1ccccc1C(=O)c1cccn1CC(=O)NCc1cccc(Cl)c1	39.5	64.0*	1.4	11.6	4.6
COc1ccccc1NC(=O)Nc1nc(CC(=O)Nc2ccc(N(C)C)cc2)cs1	14.6	50.9*	2.5	9.1	5.0
Oc1ccc(C2C(c3ccccc3)=NN=C(c3ccccc3F)N2O)c(O)c1 (stereo not given)	-0.6	/	1.4	/	/
CC=Cc1ccc2n(c1=O)C[C@@H]1[C@@H](CO)[C@H](C(=O)NCC3CC3)N(Cc3cccnc3)[C@H]21 (mixture of isomers)	/	-0.4	/	-20.6	/
O=C(c1ccc(Br)cc1)c1coc2ccc(O)cc12	?	/	1.5	/	40.2*
C[C@H]1CN([C@@H](C)CO)C(=O)c2cc(-c3cncnc3)cnc2O[C@@H]1CN(C)C(=O)Cc1ccccn1	/	6.9	/	0.5	/
C/C(=N\NC(=O)c1sccc1C)c1cccnc1	37.6	?	3.2	1.8	3.1
O=C1Nc2ccccc2S/C1=C/c1cccs1	/	/	5.2	/	34.0*
CSCCC(NC(N)=O)C(=O)NCC1CCCCC1 (stereo not given)	10.2	-5.6	0.3	127.4*	/
CCOC(=O)c1ccc(NC(=O)N2CCc3ccccc32)cc1	73.4	68.4*	0.6	72.1*	40.3*
COc1ccc(-c2cc(C(=O)NCc3cccs3)no2)cc1	91.8*	42.5*	2.7	7.2	?
C[C@@H]1CN([C@H](C)CO)C(=O)c2cc(NC(=O)Nc3ccc(C(F)(F)F)cc3)ccc2O[C@@H](C)CCCCO[C@H]1CN(C)S(=O)(=O)c1cn(C)cn1	/	12.1	/	-52.9	/
O=C(Nc1ccc(N2CCN(C(=O)c3ccco3)CC2)cc1)c1cccc(F)c1	/	53.6*	-0.3	0.7	5.2
CC(=O)c1ccc(Nc2nc(N3CCOCC3)nc(N3CCOCC3)n2)cc1	27.6	44.0*	1.1	-15.3	-2.1
OC(c1ccc(F)c(F)c1)c1nc(-c2cccs2)cs1 (stereo not given)	/	13.9	1.8	4.8	0.1
CCOc1ccc(/C=C2\CCC(C3CCCC3)C2=O)cc1 (stereo not given)	122.8*	-6.1	3.4	-8.1	?
CCOC(=O)c1ccccc1NC(=O)C1COc2ccccc2O1 (stereo not given)	2.8	-4.2	2.3	94.3*	1.9
SMILES	MITF TRPM1 HTS	esBAF inh	GAA850 FXN act	Statin myotox sup	Wnt act
C[C@H](CO)N1C[C@H](C)[C@@H](CN(C)S(C)(=O)=O)Oc2ccc(NC(=O)Nc3ccc(C(F)(F)F)cc3)cc2CC1=O	/	-0.5	/	1.2	/
CC(C)n1cnnc1SCC(=O)Nc1ccc(N2CCCCC2)cc1	9.2	4.1	2.7	-5.5	3.6
COC(=O)Cn1c(SCc2ccccc2)nc2ccccc21	41.5	48.5*	5.9	8.1	/
Cc1cc2nc(-c3ccc(SCc4ccccn4)nc3)[nH]c2cc1C	66.5	64.0*	-1.5	-24.7	?
Cc1ccc(CNC(=O)Nc2cccs2)cc1	37.2	54.2*	6.3	21.6	/
COc1ccc(N2C(=O)CSC23C(=O)Nc2ccccc23)cc1 (stereo not given)	-10.7	-12.2	-1.6	109.6*	11.9
CN(C)c1ccc(C(=O)Nc2cccc(S(=O)(=O)N3CCCC3)c2)cc1	47.4	62.1*	-0.7	7.6	14.2
Clc1ccc(Cc2nc(-c3ccncc3)no2)cc1	5.4	/	1.6	/	-1.5
C[C@@H]1CN([C@H](C)CO)S(=O)(=O)c2ccc(-c3ccc(C(=O)N(C)C)cc3)cc2O[C@@H]1CN(C)C(=O)C1CCCCC1	/	0.6	/	-4.9	/
Fc1cccc(Cl)c1Cc1noc(/C=C/c2ccccc2)n1	60.1	42.6*	5.1	-13.8	15.2
Cc1ccc(C2CC(c3cccs3)=NN2C(=O)CCl)cc1 (stereo not given)	-52.4	62.0*	-10.9	-25.5	17.6
Nc1ccccc1C#Cc1ccc2[nH]ccc2c1	61.4	82.0*	3.6	23.8	?
CCOc1cc2[nH]c(=S)n(CCOC)c(=O)c2cc1OCC	6.4	-2.7	-1.1	110.7*	-1.6
CN(C)S(=O)(=O)c1cccc(C(=O)N2CCN(Cc3ccccc3)CC2)c1	11.8	-5.0	0.7	-4.0	-4.0
CCCc1ccc2oc(C(=O)N(C)Cc3ccn[nH]3)c(C)c2c1	43.7	74.9*	6.3	-16.4	6.7
COc1ccc(/C=C/c2nnc(NC(C)=O)s2)cc1	/	-12.6	4.1	16.7	36.8*
CCCNC(=O)c1cc(Cl)c(NC(=O)C2=CSCCO2)cc1OC	79.9	91.6*	3.0	-0.3	20.5
C[C@@H]1CCCCO[C@@H](CN(C)Cc2ccc(Cl)c(Cl)c2)[C@@H](C)CN([C@@H](C)CO)C(=O)c2cc(NS(=O)(=O)c3ccccc3)ccc2O1	/	-2.8	/	/	/
COc1cccc(-c2cc(C(=O)NCc3ccco3)no2)c1	63.4	44.8*	3.4	28.4	-3.7
COC(=O)c1cc(-c2ccc(C)cc2)n[nH]1	15.3	/	3.0	/	?
CCOC(=O)n1c(=O)n(Cc2ccccc2)c2ccccc21	-5.1	/	-1.4	/	/
CCNC(=O)C[C@H]1CC[C@@H]2[C@H](COc3ccc(NC(=O)NC(C)C)cc3C(=O)N2C)O1	/	0.2	/	-4.6	/
COc1ccccc1-c1ccc2n(c1=O)C[C@@H]1[C@@H](CO)[C@H](C(=O)N3CCCCC3)[C@H]2N1CC1CC1	/	1.8	/	-1.0	/
O=C(CSc1ccc(-c2nc3ccccc3[nH]2)cn1)Nc1ccc2c(c1)OCCO2	146.3*	46.2*	2.7	-38.7	/
N#Cc1c(-c2ccc(F)cc2)c2c([nH]c1=O)-c1ccccc1OC2	/	/	0.8	/	-2.1
SMILES	MITF TRPM1 HTS	esBAF inh	GAA850 FXN act	Statin myotox sup	Wnt act
CCC(=O)Nc1nc(N)n(-c2ccccc2)n1	/	1.8	1.2	-0.5	-1.3
C[C@@H](NC(=O)C[C@H]1C[C@H]2c3cc(NS(C)(=O)=O)ccc3O[C@H]2[C@@H](CO)O1)c1ccccc1	/	0.5	/	-2.8	/
Nc1c(-c2ccc(Cl)cc2)cnn1-c1cc(C(F)(F)F)cc(C(F)(F)F)c1	0.5	-0.1	0.6	11.0	-0.5
Cc1sc(NC(=S)NC(=O)c2cccs2)nc1-c1ccc(C(C)C)cc1	-4.0	-2.5	0.3	-4.9	/
CCCCCC(=O)Nc1nc2ccccc2[nH]1	/	?	1.5	-9.3	53.4*
Cc1cc(C)nc(N/N=C/c2cc3c(cc2[N+](=O)[O-])OCO3)n1	-10.1	/	2.0	/	55.6*
Cc1cc2c(c(=O)n1Cc1cccnc1)C(c1ccc(F)cc1)C(C#N)=C(N)O2 (stereo not given)	-6.6	10.7	-2.9	109.6*	-2.1

Screening data deposited in PubChem by several laboratories.
